Assay outcomes as filed in PubChem.
GPR151 activ: activators of human GPR151. PathHunter beta-arrestin GPR151 cells, luminescence. Q8TDV0. hit rate 1% among 650,000. activation, % at 11.2 µM; in the data active = activation above about 4.9%
TEAD-YAP inh: TEAD-YAP interaction inhibition; HEK-TIYL cells, TEAD-Gal4/YAP UAS-luciferase luminescence; inhibition, % at 9.12 µM; hit rate 1.4% among 640,000; AID 1259422; in the data active = inhibition above about 32%
FBW7 activator: human FBW7 E3 ligase activation, primary screen; Q969H0; AlphaScreen FBW7–phospho-cyclin E peptide binding, activator screen; hit rate 0.13% among 650,000; AID 1259310; normalized activity (activation), % at 26.1 µM; in the data active = normalized activity above about 1.9%;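 note: purified mutant Fbw7 with reduced substrate affinity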
MITF inh: blocks human microphthalmia-associated transcription factor | O75030 | AlphaScreen MITF homodimerization, bead proximity signal | inhibition, % at 2.6 µM | hit rate 0.91% among 650,000; in the data active = inhibition above about 50%
Target sequence (O75030 whole entry, looked up): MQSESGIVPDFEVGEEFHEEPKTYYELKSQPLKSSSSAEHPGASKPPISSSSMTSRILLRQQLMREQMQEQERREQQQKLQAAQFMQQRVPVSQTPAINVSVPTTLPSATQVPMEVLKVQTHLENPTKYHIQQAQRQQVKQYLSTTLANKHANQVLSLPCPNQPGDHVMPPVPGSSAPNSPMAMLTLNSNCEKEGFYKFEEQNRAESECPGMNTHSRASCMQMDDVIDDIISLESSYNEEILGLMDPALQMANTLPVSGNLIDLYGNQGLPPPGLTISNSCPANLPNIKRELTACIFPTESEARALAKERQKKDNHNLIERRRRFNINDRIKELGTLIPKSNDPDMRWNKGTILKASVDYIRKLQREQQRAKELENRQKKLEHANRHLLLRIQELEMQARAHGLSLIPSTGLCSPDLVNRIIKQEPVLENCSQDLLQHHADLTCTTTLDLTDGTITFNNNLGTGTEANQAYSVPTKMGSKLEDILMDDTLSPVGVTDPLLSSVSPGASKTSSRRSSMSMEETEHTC
GPR151 conf act: confirmation of human GPR151 activators; shares compounds with GPR151 activ; GPR151 PathHunter beta-arrestin cells, luminescence, 90 min; % of EA-reagent control over plate median; activation, % at 11.2 µM; 6,700 tested, under 10 active; AID 1508609;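 active = mean percent activation across replicates above the confirmation screen cutoff of 4.91%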
GPR119 ag: activates human GPR119 in a GPR151 counter-screen; activation, % at 11.2 µM; shares compounds with GPR151 activ; GPR119 PathHunter beta-arrestin cells, luminescence, 90 min; 0 = compound-well median, 100 = enzyme-acceptor control; hit rate 0.3% among 6,700;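 active = mean percent activation in the counterscreen above 29.09%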;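 note: counterscreen on off-target GPR119 to flag nonselective hits from the GPR151 activator screen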
Each line names hits and unclear results; the compound was inactive in the other large screens (follow-up assays come after a bar, where shown). Most compounds without a hit are left out; they make up all but 3.4% or so of the library.

COc1ccc(C2(CC(=O)N3CC[C@@H](O)C3)CC(=O)N(CCC(C)C)C2=O)cc1 (stereo partly drawn)	GPR151 activ 6.7 | GPR151 conf act inactive | GPR119 ag inactive
CC(C)(C)OC(=O)N[C@H]1CCC[C@@H](NC(=O)c2cccc(-n3cc(NC(=O)Cc4ccccc4)cn3)c2)C1	GPR151 activ 5.4 | GPR151 conf act inactive | GPR119 ag inactive
CCOc1ccc(NC(=O)C2CCC(N3C(=O)C4C5CCC(C5)C4C3=O)CC2)cc1 (stereo not drawn)	none
CCCCNC(=O)c1cnn2c(C)c(Cc3ccc(F)cc3)c(C)nc12	GPR151 activ 8.3 | GPR151 conf act inactive | GPR119 ag inactive
Cc1c(CCO)sc[n+]1CC(=O)OC1CC(C)CCC1C(C)C (stereo not drawn)	GPR151 activ 5.4 | GPR151 conf act inactive | GPR119 ag inactive
O=C(Nc1ccc(S(=O)(=O)NC2CCCCC2)cc1)Nc1cccc(Cl)c1	GPR151 activ 5.1 | GPR151 conf act inactive | GPR119 ag inactive
Brc1c(OCc2nc(-c3cccnc3)no2)ccc2ccccc12	GPR151 activ 7.1 | GPR151 conf act inactive | GPR119 ag inactive
COc1cc(OC)c(CN2CCc3nnc(C4CCCO4)n3CC2)c(OC)c1 (stereo not drawn)	GPR151 activ 5.3 | GPR151 conf act inactive | GPR119 ag inactive
CC1CCN(S(=O)(=O)c2ccc(NC(=O)CSc3nc4ccccc4o3)cc2)CC1	GPR151 activ 16.0 | GPR151 conf act inactive | GPR119 ag inactive
Cn1nc(-c2ccc(Cl)cc2)cc1NC(=O)Cn1c2ccccc2c(=O)c2ccccc21	none
Cc1cc(C)cc(NC(=O)c2cc(S(=O)(=O)NCc3ccc(F)cc3)ccc2F)c1	none
Cn1cc(CN2CCN(Cc3nccn3C)CC2)c(-c2ccc3c(c2)OCCO3)n1	none
CC(C)C[C@@H](NC(=O)OCC1c2ccccc2-c2ccccc21)C(=O)O	GPR151 activ 7.8 (no result: TEAD-YAP inh) | GPR151 conf act inactive | GPR119 ag inactive
COc1cc([N+](=O)[O-])ccc1N/C=C1/CCCCC1=O	none
COc1ccc(N2CCN(C3CC(=O)NC3=O)CC2)cc1 (stereo not drawn)	GPR151 activ 6.3 | GPR151 conf act inactive | GPR119 ag inactive
Cc1ccc(NC(=O)c2cc(S(=O)(=O)NCc3ccc4c(c3)OCO4)ccc2F)cc1Cl	none
COc1ccc(C(CNC(=O)c2ccc(Br)cc2)N(C)C)cc1 (stereo not drawn)	none
Cc1cc(Br)ccc1NC(=O)NCc1noc2ccccc12	GPR151 activ 6.1 | GPR151 conf act inactive | GPR119 ag inactive
Clc1cnc2nc(-c3cccnc3)[nH]c2c1	none
COc1ccc(O[C@H]2C=C[C@@H](c3ccccc3)O[C@@H]2CO/N=C2/[C@H]3CCn4c(=O)n(-c5ccccc5)c(=O)n4[C@H]3[C@H](O)[C@@H]3O[C@H]23)cc1	GPR151 activ 6.7 (no result: TEAD-YAP inh) | GPR151 conf act inactive | GPR119 ag inactive
CC(C)OCCCNS(=O)(=O)c1ccc2[nH]c(=O)ccc2c1	none
c1cc(CN2CCc3nncn3CC2)n(-c2nccs2)c1	none
COC(=O)c1ccc(C(=O)Nc2nnc(-c3ccc4c(c3)CCCC4)o2)cc1	GPR151 activ 6.0 | GPR151 conf act inactive | GPR119 ag inactive
CCOc1ccccc1Nc1ccc(C(=O)N2CCCC2)cn1	GPR151 activ 8.7 | GPR151 conf act inactive | GPR119 ag inactive
COc1ccc(-c2noc(N3CCCC(C(=O)N4CCCC4)C3)n2)cc1 (stereo not drawn)	none
COc1cc(Br)c(C2C(C#N)=C(N)Oc3cc4c(cc32)OCO4)cc1OC (stereo not drawn)	GPR151 activ 9.1 | GPR151 conf act inactive | GPR119 ag inactive
CN(C)/C=C1/C=C(c2ccccc2)SC1=S	none
N/C(=N\OC(=O)c1ccccc1I)c1cccnc1	none
CCOC(=O)N1CCN(S(=O)(=O)c2cc(C(=O)O)ccc2F)CC1	GPR151 activ 5.8 | GPR151 conf act inactive | GPR119 ag inactive
Cn1c(-c2ccc3nc[nH]c3c2)nc2cc(N)ccc21	none
CCOC(=O)C1(Cc2cccc(OC)c2)CCN(CCO)CC1	GPR151 activ 7.9 | GPR151 conf act inactive | GPR119 ag inactive
COc1cc(Nc2nc(SCC(=O)c3ccccc3)nc3ccccc23)cc(OC)c1	GPR151 activ 6.9 | GPR151 conf act inactive | GPR119 ag inactive
